The full data set covers some 8,800 targets. This sample favours those with a hit. About 0.5% of all pairs of compound and target were hits. Values without a mark were called inactive.
Experiments:
Assay in all cases: log2 fold change, soluble protein after heating vs DMSO (PISA); higher = thermal stabilisation; K562 lysate, 10 uM; active = over 0.2 and 3.5 SD of the protein, either way, in both replicates (recomputed)
nilotinib = compound: Cc1cn(-c2cc(NC(=O)c3ccc(C)c(Nc4nccc(-c5cccnc5)n4)c3)cc(C(F)(F)F)c2)cn1 [nilotinib]
How it was run: (§1)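 Soluble protein was defined as the supernatant remaining after 21,000xg for 90 min, following pooling of heated aliquots and adjustment to 0.5% NP-40 at 4°C. Before that, crude K562 extract at 1 mg/mL protein in PBS pH 7.4 with 1 mM MgCl2 was treated with 10 μM compound for 30 min and heated for 3 min across 48°C-58°C. Quantification used TMTpro 16plex LC-MS/MS with channel sums equalised, and values are log-two fold changes in thermal stability relative to solvent controls from duplicates.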

[1] = compound: Cc1nc(Nc2n[nH]c3c2CN(C(=O)N[C@H](CN(C)C)c2ccccc2)C3(C)C)c2sccc2n1
How it was run: as §1

dasatinib = compound: Cc1nc(Nc2ncc(C(=O)Nc3c(C)cccc3Cl)s2)cc(N2CCN(CCO)CC2)n1 [dasatinib]
How it was run: as §1

[2] = compound: Cc1ncc(-c2ccnc(Nc3ccc(S(C)(=O)=O)cc3)n2)n1C(C)C
How it was run: as §1

[3] = compound: Cn1cc(-c2ccc3c(c2)CCN3C(=O)Cc2cccc(C(F)(F)F)c2)c2c(N)ncnc21
How it was run: as §1

quisinostat = compound: Cn1cc(CNCC2CCN(c3ncc(C(=O)NO)cn3)CC2)c2ccccc21 [quisinostat]
How it was run: as §1

tipifarnib = compound: Cn1cncc1[C@@](N)(c1ccc(Cl)cc1)c1ccc2c(c1)c(-c1cccc(Cl)c1)cc(=O)n2C [tipifarnib]
How it was run: as §1

[4] = compound: NC(=O)Nc1cc(-c2cccc(F)c2)sc1C(=O)N[C@H]1CCCNC1
How it was run: as §1

[5] = compound: NC(=O)c1cnc(N[C@@H]2CCCC[C@@H]2N)nc1Nc1cccc(-n2nccn2)c1
How it was run: as §1

[6] = compound: NC1(c2ccc(-c3nc4ccn5c(=O)[nH]nc5c4cc3-c3ccccc3)cc2)CCC1
How it was run: as §1

[7] = compound: NCC(=O)Nc1ccc(-n2nc(C(F)(F)F)cc2-c2ccc3c(ccc4ccccc43)c2)cc1
How it was run: as §1

vorinostat = compound: O=C(CCCCCCC(=O)Nc1ccccc1)NO [vorinostat]
How it was run: as §1

silmitasertib = compound: O=C(O)c1ccc2c(c1)nc(Nc1cccc(Cl)c1)c1ccncc12 [silmitasertib]
How it was run: as §1

[8] = compound: O=C1NC(=O)C(c2cnc3ccccn23)=C1c1cn2c3c(cc(F)cc13)CN(C(=O)N1CCCCC1)CC2
How it was run: as §1

entospletinib = compound: c1cn2cc(-c3ccc4cn[nH]c4c3)nc(Nc3ccc(N4CCOCC4)cc3)c2n1 [entospletinib]
How it was run: as §1

Sequence of UniProt Q9NQZ2 (Q9NQZ2 whole entry, looked up): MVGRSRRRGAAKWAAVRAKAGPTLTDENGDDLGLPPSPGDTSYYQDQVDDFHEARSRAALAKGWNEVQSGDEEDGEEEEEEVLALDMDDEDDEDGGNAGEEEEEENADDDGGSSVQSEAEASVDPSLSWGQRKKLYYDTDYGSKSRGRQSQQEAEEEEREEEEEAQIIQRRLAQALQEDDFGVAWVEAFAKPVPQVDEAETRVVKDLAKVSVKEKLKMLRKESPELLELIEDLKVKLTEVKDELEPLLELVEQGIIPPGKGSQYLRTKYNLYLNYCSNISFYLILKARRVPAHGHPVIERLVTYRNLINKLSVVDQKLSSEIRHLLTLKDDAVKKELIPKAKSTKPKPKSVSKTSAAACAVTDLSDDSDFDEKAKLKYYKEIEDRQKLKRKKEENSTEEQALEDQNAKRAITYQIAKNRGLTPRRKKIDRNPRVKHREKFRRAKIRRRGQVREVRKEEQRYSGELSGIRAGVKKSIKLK
Sequence of UniProt Q14191 (Q14191 whole entry, looked up): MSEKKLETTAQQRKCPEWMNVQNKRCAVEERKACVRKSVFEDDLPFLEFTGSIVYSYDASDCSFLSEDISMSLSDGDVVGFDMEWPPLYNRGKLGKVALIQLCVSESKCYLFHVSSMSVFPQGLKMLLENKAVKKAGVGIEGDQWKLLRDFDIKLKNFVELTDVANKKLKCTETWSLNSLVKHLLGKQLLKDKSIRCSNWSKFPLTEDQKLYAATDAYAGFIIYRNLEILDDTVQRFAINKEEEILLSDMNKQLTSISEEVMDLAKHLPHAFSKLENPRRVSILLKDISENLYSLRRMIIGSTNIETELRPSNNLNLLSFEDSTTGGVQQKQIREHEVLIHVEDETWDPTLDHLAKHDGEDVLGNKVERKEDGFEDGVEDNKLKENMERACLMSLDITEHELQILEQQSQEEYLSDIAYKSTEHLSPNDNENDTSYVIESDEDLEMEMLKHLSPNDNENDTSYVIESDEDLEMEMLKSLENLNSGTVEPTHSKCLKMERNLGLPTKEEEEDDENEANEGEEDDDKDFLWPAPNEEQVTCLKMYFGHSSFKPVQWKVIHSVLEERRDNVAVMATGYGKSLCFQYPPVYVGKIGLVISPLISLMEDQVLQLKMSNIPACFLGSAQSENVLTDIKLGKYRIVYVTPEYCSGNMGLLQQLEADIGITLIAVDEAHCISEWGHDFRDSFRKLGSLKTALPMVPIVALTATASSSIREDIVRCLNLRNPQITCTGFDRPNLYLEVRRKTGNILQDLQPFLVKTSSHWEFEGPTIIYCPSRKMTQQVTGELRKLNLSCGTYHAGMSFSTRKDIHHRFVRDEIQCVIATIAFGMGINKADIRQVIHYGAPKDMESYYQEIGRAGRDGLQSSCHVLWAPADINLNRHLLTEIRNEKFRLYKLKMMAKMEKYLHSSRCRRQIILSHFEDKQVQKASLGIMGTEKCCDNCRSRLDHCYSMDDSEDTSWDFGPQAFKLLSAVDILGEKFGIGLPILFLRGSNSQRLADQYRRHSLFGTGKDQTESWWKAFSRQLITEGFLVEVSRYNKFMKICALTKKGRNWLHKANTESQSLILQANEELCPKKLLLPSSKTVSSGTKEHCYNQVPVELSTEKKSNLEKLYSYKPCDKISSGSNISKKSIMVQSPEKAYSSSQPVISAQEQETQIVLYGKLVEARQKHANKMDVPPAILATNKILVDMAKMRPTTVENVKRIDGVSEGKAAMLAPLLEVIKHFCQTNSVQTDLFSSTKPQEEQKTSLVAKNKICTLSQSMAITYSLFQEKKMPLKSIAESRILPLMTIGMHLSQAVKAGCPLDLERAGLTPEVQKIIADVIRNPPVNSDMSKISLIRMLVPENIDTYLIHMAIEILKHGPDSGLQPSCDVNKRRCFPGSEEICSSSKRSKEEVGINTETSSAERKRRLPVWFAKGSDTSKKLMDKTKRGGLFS
Sequence of UniProt P30291 (P30291 whole entry, looked up): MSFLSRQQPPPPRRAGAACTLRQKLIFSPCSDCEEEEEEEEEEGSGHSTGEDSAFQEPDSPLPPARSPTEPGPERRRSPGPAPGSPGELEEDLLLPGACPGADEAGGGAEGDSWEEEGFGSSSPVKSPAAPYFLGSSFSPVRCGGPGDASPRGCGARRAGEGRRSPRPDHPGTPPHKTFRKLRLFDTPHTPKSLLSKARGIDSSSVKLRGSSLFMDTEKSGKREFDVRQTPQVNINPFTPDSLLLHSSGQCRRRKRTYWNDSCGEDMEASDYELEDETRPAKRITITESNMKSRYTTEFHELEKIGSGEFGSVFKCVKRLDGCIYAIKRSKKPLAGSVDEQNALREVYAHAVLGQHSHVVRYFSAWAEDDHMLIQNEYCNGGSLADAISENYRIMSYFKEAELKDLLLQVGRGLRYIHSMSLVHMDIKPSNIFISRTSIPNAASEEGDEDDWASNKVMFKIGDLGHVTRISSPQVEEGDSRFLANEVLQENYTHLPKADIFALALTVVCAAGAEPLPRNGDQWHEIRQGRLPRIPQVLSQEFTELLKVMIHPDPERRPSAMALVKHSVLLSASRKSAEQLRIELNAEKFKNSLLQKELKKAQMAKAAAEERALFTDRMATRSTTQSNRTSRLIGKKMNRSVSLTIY
Sequence of UniProt Q96JH7 (Q96JH7 whole entry, looked up): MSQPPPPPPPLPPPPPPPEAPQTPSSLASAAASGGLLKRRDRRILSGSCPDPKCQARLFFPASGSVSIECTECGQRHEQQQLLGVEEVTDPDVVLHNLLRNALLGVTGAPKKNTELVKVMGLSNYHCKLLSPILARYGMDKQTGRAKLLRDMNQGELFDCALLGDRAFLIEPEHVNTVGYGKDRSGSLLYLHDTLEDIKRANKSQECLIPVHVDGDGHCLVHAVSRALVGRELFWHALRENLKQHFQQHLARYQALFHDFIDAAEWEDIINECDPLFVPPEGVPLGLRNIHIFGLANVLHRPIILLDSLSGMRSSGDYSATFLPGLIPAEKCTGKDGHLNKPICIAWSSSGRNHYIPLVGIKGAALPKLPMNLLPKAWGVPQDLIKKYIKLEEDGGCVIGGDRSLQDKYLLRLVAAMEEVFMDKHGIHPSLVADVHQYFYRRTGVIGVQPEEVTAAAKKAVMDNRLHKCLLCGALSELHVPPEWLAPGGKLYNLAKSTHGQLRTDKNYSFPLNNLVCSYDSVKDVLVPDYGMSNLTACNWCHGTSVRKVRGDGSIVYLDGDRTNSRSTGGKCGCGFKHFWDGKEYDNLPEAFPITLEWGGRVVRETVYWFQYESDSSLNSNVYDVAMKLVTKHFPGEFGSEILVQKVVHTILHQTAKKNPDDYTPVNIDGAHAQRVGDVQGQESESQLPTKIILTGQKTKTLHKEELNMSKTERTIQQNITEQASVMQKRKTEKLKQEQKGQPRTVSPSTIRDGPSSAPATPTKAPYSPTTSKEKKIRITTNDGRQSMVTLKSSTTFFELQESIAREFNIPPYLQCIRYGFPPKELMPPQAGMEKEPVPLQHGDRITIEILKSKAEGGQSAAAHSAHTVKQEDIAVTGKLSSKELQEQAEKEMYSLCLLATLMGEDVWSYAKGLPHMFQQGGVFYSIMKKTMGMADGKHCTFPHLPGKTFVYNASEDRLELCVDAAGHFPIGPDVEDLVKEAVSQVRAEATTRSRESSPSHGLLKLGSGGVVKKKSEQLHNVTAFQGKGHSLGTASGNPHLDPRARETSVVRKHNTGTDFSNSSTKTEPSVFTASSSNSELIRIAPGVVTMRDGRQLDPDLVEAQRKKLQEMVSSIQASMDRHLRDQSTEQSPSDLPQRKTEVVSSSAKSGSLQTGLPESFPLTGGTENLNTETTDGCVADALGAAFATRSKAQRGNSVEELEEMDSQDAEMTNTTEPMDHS
Sequence of UniProt Q99986 (Q99986 whole entry, looked up): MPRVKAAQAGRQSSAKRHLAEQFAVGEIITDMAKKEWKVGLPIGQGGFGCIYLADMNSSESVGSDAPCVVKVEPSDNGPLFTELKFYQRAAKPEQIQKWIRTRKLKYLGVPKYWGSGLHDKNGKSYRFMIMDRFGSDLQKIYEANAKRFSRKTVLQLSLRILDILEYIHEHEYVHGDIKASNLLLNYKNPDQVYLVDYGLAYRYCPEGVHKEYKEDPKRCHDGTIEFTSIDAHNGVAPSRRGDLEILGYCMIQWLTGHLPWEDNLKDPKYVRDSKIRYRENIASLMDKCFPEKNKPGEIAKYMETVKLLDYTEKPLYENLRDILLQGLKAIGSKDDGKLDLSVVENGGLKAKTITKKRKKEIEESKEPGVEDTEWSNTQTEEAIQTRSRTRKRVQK
Sequence of UniProt Q96AX1 (Q96AX1 whole entry, looked up): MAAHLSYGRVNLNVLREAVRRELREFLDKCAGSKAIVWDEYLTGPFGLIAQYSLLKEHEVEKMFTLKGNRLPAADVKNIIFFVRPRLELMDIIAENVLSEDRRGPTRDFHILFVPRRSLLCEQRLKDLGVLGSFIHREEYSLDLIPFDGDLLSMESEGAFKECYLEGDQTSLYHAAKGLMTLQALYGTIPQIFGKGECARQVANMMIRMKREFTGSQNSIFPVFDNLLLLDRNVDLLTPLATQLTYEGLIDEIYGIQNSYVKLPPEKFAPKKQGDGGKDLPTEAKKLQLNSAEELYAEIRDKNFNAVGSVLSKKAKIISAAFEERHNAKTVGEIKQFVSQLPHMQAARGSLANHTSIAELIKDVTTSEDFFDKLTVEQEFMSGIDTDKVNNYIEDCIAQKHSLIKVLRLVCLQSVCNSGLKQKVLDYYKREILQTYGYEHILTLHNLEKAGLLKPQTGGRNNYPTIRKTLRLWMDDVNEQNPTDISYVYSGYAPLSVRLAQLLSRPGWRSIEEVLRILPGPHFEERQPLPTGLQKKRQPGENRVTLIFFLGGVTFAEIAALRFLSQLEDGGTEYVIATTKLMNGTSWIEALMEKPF
Sequence of UniProt Q86U90 (Q86U90 whole entry, looked up): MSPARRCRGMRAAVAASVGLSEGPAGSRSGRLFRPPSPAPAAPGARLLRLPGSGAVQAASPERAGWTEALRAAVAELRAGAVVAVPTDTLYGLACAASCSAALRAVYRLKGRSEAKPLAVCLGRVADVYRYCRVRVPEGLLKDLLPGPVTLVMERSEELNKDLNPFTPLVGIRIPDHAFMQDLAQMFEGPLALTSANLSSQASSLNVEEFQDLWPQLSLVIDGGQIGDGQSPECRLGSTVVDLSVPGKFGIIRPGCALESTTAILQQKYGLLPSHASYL

Row | Target | log2 fold change (nilotinib) | log2 fold change [1] | log2 fold change (dasatinib) | log2 fold change [2] | log2 fold change [3] | log2 fold change (quisinostat) | log2 fold change (tipifarnib) | log2 fold change [4] | log2 fold change [5] | log2 fold change [6] | log2 fold change [7] | log2 fold change (vorinostat) | log2 fold change (silmitasertib) | log2 fold change [8] | log2 fold change (entospletinib)
1 | ZC3H13 (UniProt Q5T200) | -0.033 | 0.137 | -0.035 | 0.144 | -0.044 | -0.067 | -0.184 | 0.002 | 0.028 | -0.049 | 0.174 | -0.052 | -0.008 | -0.104 | 0.001
2 | WDR41 (UniProt Q9HAD4) | -0.012 | -0.023 | 0.028 | -0.011 | 0.005 | -0.036 | -0.077 | -0.009 | -0.032 | -0.017 | -0.017 | -0.284 (active) | 0.022 | -0.08 | 0.01
3 | USP10 isoform 2 (UniProt Q14694) | -0.022 | 0.013 | -0.058 | 0.013 | -0.013 | -0.081 | -0.007 | 0.034 | -0.011 | -0.012 | 0.022 | -0.294 (active) | 0 | -0.002 | -0.002
4 | XPO5 (UniProt Q9HAV4) | -0.025 | -0.016 | -0.068 | 0.013 | 0.005 | -0.092 | -0.015 | 0.029 | 0.023 | -0.024 | 0 | -0.574 (active) | 0.035 | 0.011 | 0.015
5 | ZMYM4 (UniProt Q5VZL5) | -0.016 | 0.003 | -0.001 | -0.005 | -0.061 | -0.028 | -0.051 | 0.067 | 0.021 | -0.003 | 0.05 | -0.383 (active) | -0.016 | 0.009 | -0.013
6 | VRK1 (UniProt Q99986) | -0.002 | 0 | -0.001 | 0.005 | 0.032 | -0.059 | -0.018 | 0.015 | 0.003 | -0.046 | -0.013 | -0.08 | 0.091 | 0.002 | 0.056
7 | WRN (UniProt Q14191) | -0.027 | -0.018 | -0.108 | -0.004 | 0.022 | -0.042 | -0.005 | 0.03 | 0.089 | -0.013 | 0.003 | -0.282 (active) | 0.035 | -0.013 | -0.005
8 | ZMYM1 (UniProt Q5SVZ6) | 0.023 | -0.036 | 0.006 | -0.019 | 0.007 | -0.08 | -0.012 | 0.03 | 0.003 | 0.028 | -0.014 | -0.202 | 0.042 | -0.004 | 0.021
9 | YLPM1 (UniProt P49750) | -0.023 | -0.192 | 0.018 | -0.384 (active) | 0.021 | -0.015 | -0.011 | 0.033 | 0.041 | -0.013 | 0.013 | -0.126 | -0.011 | 0.017 | -0.004
10 | VCPIP1 (UniProt Q96JH7) | -0.006 | 0.044 | -0.045 | -0.025 | 0.016 | -0.046 | 0.011 | 0.031 | 0.029 | -0.059 | 0.007 | 0.894 (active) | 0.029 | -0.021 | 0.006
11 | ZC3H11A (UniProt O75152) | -0.021 | -0.006 | -0.021 | 0.041 | -0.022 | -0.094 | -0.007 | 0 | 0.004 | 0.035 | 0.123 | -0.375 (active) | -0.026 | 0.062 | -0.009
12 | VPS33A (UniProt Q96AX1) | -0.007 | -0.004 | -0.007 | -0.027 | 0.045 | -0.018 | -0.006 | 0.041 | 0.021 | -0.034 | 0.011 | -0.222 (active) | 0.025 | 0.007 | -0.018
13 | VPS11 (UniProt Q9H270) | -0.007 | -0.008 | -0.003 | -0.018 | -0.002 | -0.055 | -0.002 | 0.06 | -0.003 | 0.003 | 0.023 | -0.509 (active) | -0.009 | 0.011 | -0.006
14 | UTP3 (UniProt Q9NQZ2) | -0.106 | 0.008 | -0.048 | -0.054 | -0.023 | 0.014 | 0.051 | 0.065 | 0.002 | 0 | 0.307 (active) | 0.143 | 0.022 | -0.039 | 0.02
15 | VPS16 (UniProt Q9H269) | 0 | 0.011 | -0.013 | 0.014 | 0.021 | -0.095 | -0.012 | 0.022 | 0.004 | 0.009 | -0.047 | -0.543 (active) | 0.076 | -0.01 | 0.03
16 | USP9X (UniProt Q93008) | -0.01 | 0 | -0.045 | 0.002 | 0 | -0.017 | -0.024 | 0.03 | 0.02 | -0.003 | 0.011 | -0.466 (active) | 0.028 | -0.012 | 0
17 | VPS54 (UniProt Q9P1Q0) | 0.013 | -0.041 | -0.112 | 0.205 | 0.146 | -0.409 (active) | -0.111 | 0.065 | 0.089 | -0.121 | 0.112 | -0.055 | -0.001 | 0.002 | 0.007
18 | VPS41 (UniProt P49754) | 0.034 | 0.014 | -0.038 | 0.001 | 0.057 | -0.048 | -0.029 | 0.029 | 0.001 | -0.009 | -0.025 | -0.471 (active) | 0.004 | -0.018 | 0.007
19 | YRDC (UniProt Q86U90) | 0 | 0.021 | 0.022 | 0.018 | -0.019 | -0.019 | 0.008 | -0.004 | 0.01 | -0.003 | 0.024 | -0.424 (active) | 0.006 | -0.017 | -0.016
20 | ZC3HC1 (UniProt Q86WB0) | -0.013 | -0.005 | 0.029 | 0.007 | -0.009 | -0.033 | -0.03 | 0.025 | 0.017 | 0.024 | 0.021 | -0.368 (active) | -0.034 | -0.03 | 0.01
21 | WEE1 (UniProt P30291) | -0.002 | 0.001 | 0.397 (active) | -0.033 | -0.002 | -0.069 | -0.007 | 0.223 | -0.106 | -0.044 | 0.023 | -0.52 (active) | 0.107 | -0.03 | -0.007

From the supplement of paper PMC10849652
